Measured values from PubChem BioAssay AID2322 (Broad Institute, 2010).
Out of some 27,000 compounds screened, about 120 (0.44%) were called active. Only a selection was taken, and actives are over-represented in it overall. Unmarked numbers belong to inactive results. Rule as the data show it: active = inhibition above about 20%; inconclusive = no clear call, values can overlap the other calls; inactive = below that.

biological target: Serine/threonine-protein kinase 33 (Homo sapiens) (UniProt Q9BYT3); assay: STK33 kinase inhibitors, primary screen, biochemical, luminescence, ADP-Glo, MBP substrate (AID 2322); settings: at 12.5 µM, stronger effect = higher value
Sequence (Q9BYT3 whole entry, looked up): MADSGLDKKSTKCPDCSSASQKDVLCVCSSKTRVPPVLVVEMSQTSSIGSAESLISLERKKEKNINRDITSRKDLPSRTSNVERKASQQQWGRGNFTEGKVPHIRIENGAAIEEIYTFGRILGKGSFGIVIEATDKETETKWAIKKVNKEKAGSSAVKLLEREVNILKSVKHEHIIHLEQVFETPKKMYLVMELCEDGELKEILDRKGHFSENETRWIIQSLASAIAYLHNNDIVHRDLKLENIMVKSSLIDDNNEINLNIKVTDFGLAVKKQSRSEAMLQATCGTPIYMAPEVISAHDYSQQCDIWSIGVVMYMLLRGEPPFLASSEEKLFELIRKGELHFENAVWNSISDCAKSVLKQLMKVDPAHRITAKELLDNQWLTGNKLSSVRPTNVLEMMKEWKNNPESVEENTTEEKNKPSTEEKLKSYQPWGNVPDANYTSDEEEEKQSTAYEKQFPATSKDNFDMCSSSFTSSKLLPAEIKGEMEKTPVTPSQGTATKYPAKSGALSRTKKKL

SMILES | inhibition
COc1ccc(C(=O)N(Cc2nc(-c3ccccc3)no2)C(C)C)cc1[N+](=O)[O-] | -9.54%
Cc1ccccc1OCC(=O)Nc1cc(-c2nc3ccccc3s2)c(Cl)cc1Cl | -0.293%
O=C1c2c(O)cc(O)cc2O[C@@H](c2ccc(O)cc2)[C@@H]1c1c(O)cc(O)c2c(=O)cc(-c3ccc(O)cc3)oc12 | 6.09%
COc1c(O)cc2oc(-c3ccc(O)c(O)c3)cc(=O)c2c1O | 39.8% (active)
COc1ccc(NC(=O)COc2cc(C)c(Br)c(C)c2)c([N+](=O)[O-])c1 | -1.64%
Cc1ccc2nc(-c3ccc(Cl)c(NC(=O)COc4ccc(Br)cc4)c3)oc2c1 | 0.49%
COc1cc(/C=C/C(=O)NCCc2ccc(O)cc2)ccc1O | -4.2%
Cc1ccc(-c2nc3cc(NC(=O)COc4ccc([N+](=O)[O-])cc4)ccc3o2)cc1C | 0.362%
CC(C)N1C(=O)[C@@]2(Cc3ccccc31)c1ccccc1C(=O)N(C1CCCCC1)[C@H]2c1ccc(CO)cc1 | 4.98%
COc1ccccc1NC(=O)CCC(=O)c1ccc(C)cc1 | 0.187%
COc1ccc(-c2nnc(SCC(=O)O)n2-c2ccccc2)cc1OC | 0.684%
COc1ccccc1NC(=O)c1c(NC(=O)c2cccnc2)sc(C)c1C | 4.55%
C[C@@H]1CN([C@H](C)CO)C(=O)Cc2cc(NC(=O)Nc3ccc4c(c3)OCO4)ccc2O[C@@H]1CN(C)C(=O)Nc1ccccc1 | 0.707%
CCn1c(SCC(=O)Nc2cc(Cl)c(Cl)cc2Cl)nnc1-c1cc(Br)ccc1O | -2.32%
C=CCn1c(SCc2nc3ccccc3[nH]2)nnc1-c1cccc(C)c1 | -1.59%
O=C(O)CCCC(=O)Nc1ccc(F)cc1 | -2.71%
CCc1c(O)nc(SCC(=O)Nc2ccc(OC)cc2)n(-c2ccccc2C)c1=O | -1.3%
C=CCn1c2ccccc2c2nnc(SCC(=O)N3c4ccccc4Sc4ccccc43)nc21 | -0.993%
O=C(CSc1nnc(-c2cccs2)n1-c1ccccc1Cl)Nc1cccc(C(=O)O)c1 | -0.392%
COC(=O)c1c(-c2cccnc2)csc1NC(=O)c1cc(-c2ccc(C)o2)nc2ccccc12 | 9.69%
O=C(COc1ccc2ccccc2c1Br)NCCN1CCOCC1 | 0.329%
CC(=O)Nc1ccc(S(=O)(=O)NC2(C(F)(F)F)C(=O)N(Cc3ccc(F)cc3)C3=C2C(=O)CC(C)(C)C3)cc1 (stereo not given) | -0.346%
C[C@H]1CN([C@@H](C)CO)C(=O)CCCn2nncc2CO[C@H]1CN(C)Cc1ccc2c(c1)OCO2 | 5.15%
CN(CC(=O)Nc1ccc(Cl)c(Cl)c1)S(=O)(=O)c1ccc2ccccc2c1 | 0.105%
Cc1nc2ccccc2n1CC(O)COc1ccc(C2C=CCC2)cc1 (stereo not given) | -1.35%

SMILES | inhibition
Cc1ccc(CN(C)C[C@H]2OCc3cn(nn3)CCCC(=O)N([C@@H](C)CO)C[C@H]2C)cc1 | 3.49%
COc1cc2c(cc1NC(=O)C1CCC(=O)N1S(=O)(=O)c1ccc(C)cc1)oc1ccccc12 (stereo not given) | -1.01%
O=C(NCc1ccccn1)c1ccccc1C(=O)c1ccccc1 | -3.58%
C[C@@H]1CN([C@@H](C)CO)C(=O)Cc2cc(NC(=O)Nc3ccc4c(c3)OCO4)ccc2O[C@@H]1CN(C)CC1CCCCC1 | 1.59%
O=c1[nH]nc(-c2ccc(NCc3cccnc3)c([N+](=O)[O-])c2)c2ccccc12 | 0.832%
C[C@@H]1CN([C@H](C)CO)C(=O)CCCn2nncc2CO[C@@H]1CN(C)S(=O)(=O)c1cccc(C#N)c1 | -5.23%
CN(CC(=O)Nc1ccccc1C#N)S(=O)(=O)c1ccc2ccccc2c1 | 1.4%
O=C(NCCN1CCOCC1)C(=O)NCC1COc2ccccc2O1 (stereo not given) | 2.08%
CC(C)S(=O)(=O)NCC1CCN(Cc2cccc(OCCO)c2)CC1 | -4.57%
Cc1ccnc(NC(c2cccc(Br)c2)c2ccc3ccc(C)nc3c2O)c1 (stereo not given) | -1.5%
CS(=O)(=O)N(CC(=O)NC1CC1)c1ccc(Cl)c(C(F)(F)F)c1 | -1.46%
COc1cccc(NC(=O)N(C)C[C@@H]2OCc3cn(nn3)CCCC(=O)N([C@@H](C)CO)C[C@H]2C)c1 | -4.73%
CCn1c(SCC(=O)Nc2cc(Cl)ccc2OC)nnc1-c1ccc(Br)cc1 | 1.48%
COc1cc(OC)c(NC(=O)CSc2nnc(-c3ccncc3)n2-c2ccccc2)cc1Cl | -1.55%
O=C1c2ccccc2C(=O)N1CCCc1nc2ccccc2c(=O)n1-c1nc2ccccc2s1 | -0.682%
Cc1ccc(S(=O)(=O)N(C)CC(=O)Nc2cccc(F)c2)cc1 | -1.04%
NCCCC[C@@H]1NC(=O)[C@@H]2C[C@H](C(=O)NCc3ccc(F)cc3)[C@H](c3ccc(O)cc3)N2C1=O | -1.29%
COc1cc(Cl)c(C)cc1NC(=O)CSc1nnnn1-c1ccccc1 | -5.72%
COc1cc(OC)c(C2=NOC(C(=O)Nc3cccnc3)C2)cc1Cl (stereo not given) | -2.64%
COc1ccc(NC(=O)CSc2nncc3ccccc23)c([N+](=O)[O-])c1 | -3.11%
Cc1ccc(-c2nnc(Nc3ccc(C(=O)N(C)C)cc3)c3ccccc23)cc1S(N)(=O)=O | 1.54%
C[C@H](CO)N1C[C@H](C)[C@H](CN(C)S(=O)(=O)c2ccc(Cl)cc2)Oc2ccc(NC(=O)C3CCCCC3)cc2C1=O | 5.34%
COc1ccc(C)cc1S(=O)(=O)N1CCCC(C(=O)Nc2ccccc2C(F)(F)F)C1 (stereo not given) | 1.43%
Cc1ccc(S(=O)(=O)N(C)C[C@@H]2Oc3ccc(NC(=O)Nc4ccc(F)cc4)cc3C(=O)N([C@H](C)CO)C[C@@H]2C)cc1 | -2.65%
CCc1cc(C(=O)OC)c(NC(=S)Nc2ccc(OC)cc2[N+](=O)[O-])s1 | 2.32%
